# Source: PubChem BioAssay (EPA / NIEHS)
# Where “and” joins values, the source holds several entries; their conditions need not be identical. Equal entries are not always repeated. Records with an inconclusive call do not appear. Some compounds were tested as several samples or in several runs, with calls that do not always agree. Calls of active or inactive are those of the source. How the source made its calls, unless noted: active means hit-call score of the fitted dose curve at least 0.9, where 1 is the maximum; inconclusive means response in the unintended direction; inactive means score below 0.9.
# Tests used:
# [1] = biological target: Peroxisome proliferator-activated receptor gamma (Homo sapiens) (UniProt P37231); test: ATG_hPPARg_XSP2: Attagene TRANS-FACTORIAL Multi-Species (XSP2) HepG2 Assay for human Peroxisome Proliferator-activated Receptor gamma (PPARg) (AID 2283829);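 further: actives raise reporter mRNA above DMSO so AC50 reflects PPARg activation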
# Sequence of Peroxisome proliferator-activated receptor gamma (Homo sapiens) (P37231 whole entry, looked up, the tested form may be a part): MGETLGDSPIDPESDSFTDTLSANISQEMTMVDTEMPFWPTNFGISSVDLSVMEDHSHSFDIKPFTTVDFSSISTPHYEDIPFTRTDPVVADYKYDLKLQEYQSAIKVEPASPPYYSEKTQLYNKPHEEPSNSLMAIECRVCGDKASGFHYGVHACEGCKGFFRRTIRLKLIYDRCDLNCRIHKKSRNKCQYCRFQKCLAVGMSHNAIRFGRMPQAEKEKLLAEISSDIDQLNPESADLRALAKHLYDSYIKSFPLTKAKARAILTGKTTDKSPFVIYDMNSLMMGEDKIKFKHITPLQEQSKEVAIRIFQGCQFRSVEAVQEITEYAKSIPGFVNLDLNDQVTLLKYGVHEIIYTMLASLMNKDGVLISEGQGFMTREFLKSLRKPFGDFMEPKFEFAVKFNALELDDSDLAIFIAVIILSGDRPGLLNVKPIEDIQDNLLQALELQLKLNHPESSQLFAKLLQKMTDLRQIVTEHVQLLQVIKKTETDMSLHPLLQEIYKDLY
# How it was run: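 Reporter transcripts were measured by RT-PCR, fluorescent labeling, HpaI digestion and capillary electrophoresis, relative to DMSO, 24 h post-dosing. Transiently transfected HepG2 expressed NR-Gal4 chimeras regulating GAL4-UAS reporters; medium contained 3 nM 6-alpha-fluorotestosterone plus 1.5 nM norgestrel.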
# [2] = biological target: mouse Peroxisome Proliferator-activated Receptor gamma (PPARg), Pparg (gene 19016) (UniProt P37238); test: ATG_mPPARg_XSP2: Attagene TRANS-FACTORIAL Multi-Species (XSP2) HepG2 Assay for mouse Peroxisome Proliferator-activated Receptor gamma (PPARg) (AID 2283830);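 further: hits are gains in reporter mRNA above DMSO so AC50 marks activation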
# Sequence of mouse Peroxisome Proliferator-activated Receptor gamma (PPARg), Pparg (gene 19016) (P37238 whole entry, looked up, the tested form may be a part): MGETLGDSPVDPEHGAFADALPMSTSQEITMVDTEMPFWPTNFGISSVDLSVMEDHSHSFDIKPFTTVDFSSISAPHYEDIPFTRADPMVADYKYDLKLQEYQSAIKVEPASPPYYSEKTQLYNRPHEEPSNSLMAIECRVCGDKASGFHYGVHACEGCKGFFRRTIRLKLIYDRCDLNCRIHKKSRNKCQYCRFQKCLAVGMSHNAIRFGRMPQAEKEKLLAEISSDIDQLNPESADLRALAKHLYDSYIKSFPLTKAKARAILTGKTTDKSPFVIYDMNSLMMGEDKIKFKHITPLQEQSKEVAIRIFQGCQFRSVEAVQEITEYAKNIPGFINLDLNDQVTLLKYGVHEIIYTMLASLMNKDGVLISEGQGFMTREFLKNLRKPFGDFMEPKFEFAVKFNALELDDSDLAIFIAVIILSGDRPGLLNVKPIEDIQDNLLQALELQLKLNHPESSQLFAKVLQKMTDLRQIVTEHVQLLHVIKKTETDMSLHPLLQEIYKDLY
# How it was run: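 HepG2 cells transiently transfected with GAL4-UAS reporter units for chimeric NR-Gal4 proteins including mouse PPARg, exposed 24 h; medium contained 3 nM 6-alpha-fluorotestosterone and 1.5 nM norgestrel. Reporter mRNA quantified by RT-PCR, HpaI digestion and capillary electrophoresis, vs DMSO.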
# [3] = biological target: zebrafish Thyroid Hormone Receptor alpha (TRa), thraa (gene 30670) (UniProt Q98867); test: ATG_zfTRa_XSP2: Attagene TRANS-FACTORIAL Multi-Species (XSP1) HepG2 Assay for zebrafish Thyroid Hormone Receptor alpha (TRa) (AID 2283832);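 further: actives raise zebrafish TRa-Gal4 reporter transcript above DMSO baseline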
# Sequence of zebrafish Thyroid Hormone Receptor alpha (TRa), thraa (gene 30670) (Q98867 whole entry, looked up, the tested form may be a part): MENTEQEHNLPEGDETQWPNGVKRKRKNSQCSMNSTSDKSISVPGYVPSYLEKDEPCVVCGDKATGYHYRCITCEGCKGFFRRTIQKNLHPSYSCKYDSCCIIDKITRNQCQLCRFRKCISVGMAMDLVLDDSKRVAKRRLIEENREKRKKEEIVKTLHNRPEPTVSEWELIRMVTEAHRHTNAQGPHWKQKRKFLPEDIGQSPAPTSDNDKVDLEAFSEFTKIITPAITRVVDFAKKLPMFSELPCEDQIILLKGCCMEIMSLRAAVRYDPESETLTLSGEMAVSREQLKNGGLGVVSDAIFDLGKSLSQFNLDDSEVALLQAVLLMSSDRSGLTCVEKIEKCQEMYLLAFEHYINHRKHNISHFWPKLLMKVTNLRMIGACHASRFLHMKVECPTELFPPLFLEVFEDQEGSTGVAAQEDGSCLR
# How it was run: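 Chimeric receptor-Gal4 activity was assessed in transfected human liver HepG2 cells 24 h after dosing, using reporter transcript levels detected by RT-PCR and capillary electrophoresis. DMSO served as baseline.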
# [4] = ATG_M_61_XSP2: Attagene TRANS-FACTORIAL Multi-Species (XSP2) HepG2 Assay for M61 Transcription Factor (Internal Marker) (AID 2283835; active means hit-call score of the fitted dose curve at least 0.9, where 1 is the maximum; inactive means score below 0.9;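 further: reporter mRNA of an internal background marker read by RT-PCR and capillary electrophoresis; active means a rise in signal above the DMSO baseline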)
# How it was run: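 First, HepG2 cells are transfected with reporter units under GAL4-UAS control. Next, chemicals are applied for 24 h. Then total RNA is reverse-transcribed, amplified, fluorescently labelled and sized by capillary electrophoresis, with gain of signal scored against DMSO.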
# [5] = biological target: frog Thyroid hormone Receptor alpha (TRa), thra-a (gene 397942) (UniProt P15204); test: ATG_frTRa_XSP2: Attagene TRANS-FACTORIAL Multi-Species (XSP2) HepG2 Assay for frog Thyroid hormone Receptor alpha (TRa) (AID 2283839);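 on AC50: AC50 reflects induction of frog TRa-driven reporter mRNA above DMSO baseline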
# Sequence of frog Thyroid hormone Receptor alpha (TRa), thra-a (gene 397942) (P15204 whole entry, looked up, the tested form may be a part): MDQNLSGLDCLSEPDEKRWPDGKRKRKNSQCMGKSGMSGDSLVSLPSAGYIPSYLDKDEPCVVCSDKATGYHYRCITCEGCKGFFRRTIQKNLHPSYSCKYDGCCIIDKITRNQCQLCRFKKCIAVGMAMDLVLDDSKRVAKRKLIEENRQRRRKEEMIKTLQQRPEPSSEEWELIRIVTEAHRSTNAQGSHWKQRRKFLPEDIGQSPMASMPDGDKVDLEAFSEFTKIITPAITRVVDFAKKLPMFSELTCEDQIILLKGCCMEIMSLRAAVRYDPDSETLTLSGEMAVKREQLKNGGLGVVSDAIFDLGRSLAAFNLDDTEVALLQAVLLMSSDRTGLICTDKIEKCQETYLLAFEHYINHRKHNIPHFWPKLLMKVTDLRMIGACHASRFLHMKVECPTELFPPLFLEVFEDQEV
# How it was run: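 Reporter transcripts were measured by RT-PCR with capillary electrophoresis after 24 h dosing of HepG2 carrying transiently transfected multi-reporter units, including a chimeric frog TRa-GAL4 construct. Activity was taken as increase over DMSO vehicle.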
# [6] = biological target: human Thyroid hormone Receptor beta (TRb), THRB (gene 7068) (UniProt P10828); test: ATG_hTRb_XSP2: Attagene TRANS-FACTORIAL Multi-Species (XSP2) HepG2 Assay for human Thyroid hormone Receptor beta (TRb) (AID 2283840);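 further: actives raise reporter mRNA so potency reflects agonist-like gain of signal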
# Sequence of human Thyroid hormone Receptor beta (TRb), THRB (gene 7068) (P10828 whole entry, looked up, the tested form may be a part): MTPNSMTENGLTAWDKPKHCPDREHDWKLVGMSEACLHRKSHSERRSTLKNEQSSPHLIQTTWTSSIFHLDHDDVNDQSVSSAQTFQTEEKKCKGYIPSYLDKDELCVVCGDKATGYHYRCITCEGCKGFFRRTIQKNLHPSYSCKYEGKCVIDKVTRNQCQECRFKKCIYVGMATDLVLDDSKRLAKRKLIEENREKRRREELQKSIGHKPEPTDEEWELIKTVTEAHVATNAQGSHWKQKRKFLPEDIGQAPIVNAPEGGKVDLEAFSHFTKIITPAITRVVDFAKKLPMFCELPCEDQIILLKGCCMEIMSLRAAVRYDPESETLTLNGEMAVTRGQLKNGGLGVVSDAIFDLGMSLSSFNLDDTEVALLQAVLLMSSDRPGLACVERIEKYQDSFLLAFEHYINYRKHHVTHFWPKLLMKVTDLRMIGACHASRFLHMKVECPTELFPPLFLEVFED
# How it was run: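 Activity of exogenous human TRb–Gal4 fusion measured by reporter mRNA from RT-PCR and capillary electrophoresis, 24 h after dosing transfected HepG2. 6-alpha-fluorotestosterone (3 nM) and norgestrel (1.5 nM) present. Gain-of-signal fit relative to DMSO.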
# [7] = system: zebrafish Peroxisome Proliferator-activated Receptor gamma (PPARg), gene 557037; test: ATG_zfPPARg_XSP2: Attagene TRANS-FACTORIAL Multi-Species (XSP2) HepG2 Assay for zebrafish Peroxisome Proliferator-activated Receptor gamma (PPARg) (AID 2283833);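 further: actives increase reporter signal over DMSO so AC50 reflects activation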
# How it was run: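 After 24 h chemical exposure, RNA from transiently transfected HepG2 (chimeric NR-Gal4 TRANS reporters) was reverse-transcribed, PCR-amplified, 6-FAM-labelled, HpaI-cut and sized by capillary electrophoresis. Induction was scored in the positive direction relative to DMSO.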
# [8] = biological target: zebrafish Thyroid Hormone Receptor beta (TRb), thrb (gene 30607) (UniProt Q9PVE4); test: ATG_zfTRb_XSP2: Attagene TRANS-FACTORIAL Multi-Species (XSP1) HepG2 Assay for zebrafish Thyroid Hormone Receptor beta (TRb) (AID 2283836);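 on AC50: potency for induction of reporter signal above DMSO so agonist direction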
# Sequence of zebrafish Thyroid Hormone Receptor beta (TRb), thrb (gene 30607) (Q9PVE4 whole entry, looked up, the tested form may be a part): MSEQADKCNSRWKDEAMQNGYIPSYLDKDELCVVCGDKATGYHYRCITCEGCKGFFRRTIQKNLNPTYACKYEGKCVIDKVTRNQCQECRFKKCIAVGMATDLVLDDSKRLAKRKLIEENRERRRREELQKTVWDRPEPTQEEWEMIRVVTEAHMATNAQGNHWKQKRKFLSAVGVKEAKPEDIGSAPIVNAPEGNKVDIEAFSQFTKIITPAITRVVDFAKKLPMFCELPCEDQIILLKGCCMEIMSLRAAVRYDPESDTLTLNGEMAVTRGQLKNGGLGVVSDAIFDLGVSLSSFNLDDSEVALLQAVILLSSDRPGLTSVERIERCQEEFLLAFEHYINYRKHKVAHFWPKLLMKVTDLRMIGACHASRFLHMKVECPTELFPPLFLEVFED
# How it was run: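 Fluorescence of labelled reporter cDNA fragments, separated by capillary electrophoresis, gives mRNA induction from exogenous NR-Gal4 chimeras in transiently transfected HepG2 cells after 24 h dosing; 3 nM 6-alpha-fluorotestosterone and 1.5 nM norgestrel included in the run.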
# [9] = biological target: human Thyroid hormone Receptor alpha (TRa), THRA (gene 7067) (UniProt P10827); test: ATG_hTRa_XSP2: Attagene TRANS-FACTORIAL Multi-Species (XSP2) HepG2 Assay for human Thyroid hormone Receptor alpha (TRa) (AID 2283838)
# Sequence of human Thyroid hormone Receptor alpha (TRa), THRA (gene 7067) (P10827 whole entry, looked up, the tested form may be a part): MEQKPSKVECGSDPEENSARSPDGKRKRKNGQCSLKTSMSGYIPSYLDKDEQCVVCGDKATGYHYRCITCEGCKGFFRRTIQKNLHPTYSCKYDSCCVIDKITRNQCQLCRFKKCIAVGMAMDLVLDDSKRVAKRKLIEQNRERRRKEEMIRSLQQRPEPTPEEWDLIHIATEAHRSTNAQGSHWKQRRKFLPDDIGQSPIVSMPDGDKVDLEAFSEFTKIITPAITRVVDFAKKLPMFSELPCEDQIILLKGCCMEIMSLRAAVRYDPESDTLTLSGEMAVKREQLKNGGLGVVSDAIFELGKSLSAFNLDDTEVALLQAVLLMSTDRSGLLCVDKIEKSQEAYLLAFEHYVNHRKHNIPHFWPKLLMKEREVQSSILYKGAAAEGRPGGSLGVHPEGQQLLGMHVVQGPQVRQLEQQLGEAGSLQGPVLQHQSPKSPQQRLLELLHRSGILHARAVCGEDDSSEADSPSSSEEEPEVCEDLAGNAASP
# How it was run: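 HepG2 cells transiently transfected with multiplexed GAL4-UAS reporter units and exogenous NR-GAL4 chimeras; 24 h chemical exposure with 3 nM 6-alpha-fluorotestosterone and 1.5 nM norgestrel present. Reporter mRNA measured by RT-PCR, FAM labelling, HpaI digestion, capillary electrophoresis; gain-of-signal versus DMSO.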
# [10] = ATG_XTT_Cytotoxicity_XSP2: Cytotoxicity Assessment in the Attagene TRANS-FACTORIAL Multi-Species (XSP2) HepG2 Assay (AID 2283837)
# How it was run: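 HepG2 cells, transiently transfected with multiple reporter constructs, exposed to chemical for 24 h. Cell number assessed with XTT fluorescence read-out; loss of signal fitted relative to DMSO.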
smiles,measurement,setting,value
CC(C)CCCCCCc1ccc(O)cc1,outcome,[1],inactive
same,outcome,[2],inactive
same,outcome,[3],inactive
same,outcome,[4],inactive
same,outcome,[5],inactive
same,outcome,[6],inactive
C#C[C@]1(O)CC[C@H]2[C@@H]3CCC4=CC(=O)CC[C@@H]4[C@H]3CC[C@@]21CC,outcome,[1],inactive
same,outcome,[3],inactive
same,outcome,[7],inactive
same,outcome,[4],inactive
same,outcome,[8],inactive
same,outcome,[9],inactive
same,outcome,[5],inactive
same,AC50,[6],1.44 µM (active)
CC1(C)C(C=C(Cl)Cl)C1C(=O)OCc1cccc(Oc2ccccc2)c1 (centres undefined),outcome,[3],inactive
same,outcome,[7],inactive
same,outcome,[9],inactive
same,outcome,[5],inactive
same,AC50,[6],100 µM (active)
O=C(c1ccc(O)cc1O)c1ccc(O)cc1O,outcome,[1],inactive
same,outcome,[2],inactive
same,outcome,[4],inactive
same,outcome,[8],inactive
same,outcome,[5],inactive
same,outcome,[6],inactive
Oc1ccc(C(c2ccc(O)cc2)C(Cl)(Cl)Cl)cc1,outcome,[1],inactive
same,outcome,[2],inactive
same,outcome,[3],inactive
same,outcome,[4],inactive
same,outcome,[8],inactive
same,outcome,[5],inactive
same,outcome,[6],inactive
CC(=O)S[C@@H]1CC2=CC(=O)CC[C@]2(C)[C@H]2CC[C@@]3(C)[C@@H](CC[C@@]34CCC(=O)O4)[C@H]12,outcome,[1],inactive
same,outcome,[3],inactive
same,outcome,[4],inactive
same,outcome,[8],inactive
same,outcome,[9],inactive
same,outcome,[5],inactive
same,outcome,[6],inactive
CCN(Cc1c(F)cccc1Cl)c1c([N+](=O)[O-])cc(C(F)(F)F)cc1[N+](=O)[O-],outcome,[1],inactive
same,outcome,[2],inactive
same,outcome,[3],inactive
same,outcome,[7],inactive
same,outcome,[8],inactive
same,outcome,[10],inactive
same,outcome,[9],inactive
same,outcome,[5],inactive
same,outcome,[6],inactive
CCCCC(CC)CN1C(=O)C2C3C=CC(C3)C2C1=O (centres undefined),AC50,[1],100 µM (active)
same,AC50,[2],177 µM (active)
same,outcome,[3],inactive
same,AC50,[7],100 µM (active)
same,outcome,[5],inactive
CC(C)(c1ccc(O)cc1)c1ccc(O)cc1,outcome,[1],inactive
same,outcome,[2],inactive
same,AC50,[3],12.7 µM (active)
same,outcome,[7],inactive
same,outcome,[4],inactive
same,outcome,[8],inactive
same,outcome,[5],inactive
same,outcome,[6],inactive
C=CCOC(Cn1ccnc1)c1ccc(Cl)cc1Cl (centres undefined),AC50,[1],82.2 µM (active)
same,AC50,[2],100 µM (active)
same,outcome,[7],inactive
same,outcome,[4],inactive
same,outcome,[8],inactive
same,outcome,[9],inactive
CCCCC(CC)COC(=O)c1ccccc1C(=O)O (centres undefined),AC50,[2],18.2 µM (active)
same,AC50,[7],59.8 µM (active)
same,outcome,[4],inactive
same,outcome,[5],inactive
CSC(=O)c1cccc2nnsc12,AC50,[1],51.7 µM (active)
same,outcome,[1],inactive
same,AC50,[2],20.5 µM (active)
same,outcome,[2],inactive
same,outcome,[4],inactive
same,outcome,[8],inactive
same,outcome,[6],inactive
N[C@@H](Cc1cc(I)c(Oc2ccc(O)c(I)c2)c(I)c1)C(=O)O,AC50,[1],6.33 µM (active)
same,outcome,[1],inactive
same,AC50,[2],3.89 µM (active)
same,outcome,[2],inactive
same,AC50,[3],0.534 nM (active) and 449 nM (active)
same,outcome,[7],inactive
same,outcome,[4],inactive
same,AC50,[8],0.339 nM (active) and 77 nM (active)
same,outcome,[10],inactive
same,AC50,[5],0.185 nM (active) and 197 nM (active)
CN(C)C(=O)Nc1ccc(Cl)c(Cl)c1,outcome,[1],inactive
same,AC50,[2],100 µM (active)
same,outcome,[2],inactive
same,outcome,[3],inactive
same,outcome,[7],inactive
same,outcome,[4],inactive
same,outcome,[8],inactive
same,outcome,[10],inactive
same,outcome,[9],inactive
same,outcome,[5],inactive
same,outcome,[6],inactive
